# The list is not random: actives were taken first. Their share in the collection is about 3.9%.
# ALR inh = inhibitors of human sulfhydryl oxidase ALR; P55789; purified ALR, DTT oxidation, H2O2 HRP-luminol luminescence; inhibition, % (concentration not given with the values); hit rate 3.8% among 290,000; AID 485317;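 active = mean replicate inhibition above about 79%, with every replicate also reaching it, limit read from the data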
# Target sequence (P55789 whole entry, looked up): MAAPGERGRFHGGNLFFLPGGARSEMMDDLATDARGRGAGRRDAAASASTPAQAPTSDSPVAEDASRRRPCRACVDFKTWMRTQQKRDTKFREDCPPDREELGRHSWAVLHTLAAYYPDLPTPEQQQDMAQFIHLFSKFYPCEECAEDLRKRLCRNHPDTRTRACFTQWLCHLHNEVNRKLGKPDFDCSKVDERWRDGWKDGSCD
# NSD2 inh = blocks human histone methyltransferase NSD2 | NSD2 peptide methylation, AlphaScreen, 120 min | inhibition, % at 12.5 µM | hit rate 0.54% among 310,000; in the data active = inhibition above about 50%
# CDK5 p35 inh = inhibitors of human CDK5/p35 kinase | Q00535+Q15078 | Recombinant CDK5/p35, ADP-Glo luminescence, 60 min | inhibition, % at 10 µM | hit rate 0.01% among 330,000;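 active = highest replicate inhibition of at least 50% and at least 75% of replicates reaching 50%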;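 note: plate controls were DMSO neutral control for no effect and GW8510 at 10 µM for full effect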
# N-glyco inh = N-linked glycosylation inhibition. D54 ERlucT glycosylation luciferase reporter, 24 h; percent of 100 nM tunicamycin response. reporter increase, % at 12.5 µM. hit rate 0.23% among 360,000;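 active = mean luciferase reporter signal, scaled so untreated is 0 and the glycosylation-blocking control 100, at or above a set limit in every replicate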;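 note: luciferase carries N-glycosylation sites so blocking glycosylation raises the light; 0% = median of neutral control wells and 100% = median of 100 nM tunicamycin wells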
# CASP6 VEID inh = blocks human caspase-6 cleavage activity. P55212. inhibition, % at 12.5 µM. AID 686996. purified caspase-6, Z-VEID-R110 cleavage fluorescence. hit rate 0.53% among 350,000;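 active = mean inhibition across replicates at least about 35%, with every replicate also reaching that limit, limit read from the data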;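 note: 0% = median of neutral control wells and 100% = no fluorescence left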
# Target sequence (P55212 24-179 limits assumed): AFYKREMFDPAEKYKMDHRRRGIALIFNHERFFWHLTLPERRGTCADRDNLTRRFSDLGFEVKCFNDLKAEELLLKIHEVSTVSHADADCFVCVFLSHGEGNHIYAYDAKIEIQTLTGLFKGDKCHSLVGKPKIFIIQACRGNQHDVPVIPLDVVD
# Target sequence (P55212 194-293 limits assumed): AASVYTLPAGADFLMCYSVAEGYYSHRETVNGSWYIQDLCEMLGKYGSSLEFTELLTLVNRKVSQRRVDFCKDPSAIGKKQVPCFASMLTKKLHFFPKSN
# Mot1-301 SUMO = SUMOylation pathway inhibition by Mot1-301 growth rescue | S. cerevisiae Mot1-301 growth rescue, ATP luminescence, 38.5C; percent above DMSO median, 100 means doubled | growth rescue, % at 18.8 µM | hit rate 1% among 320,000 | AID 2716;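 active = every valid replicate shows activation above 250% relative to neutral control wells; inactive = the rest, any valid replicate at or below 250%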;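 note: OY570 slx delta 5 strain wells were the positive control but not used for scaling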
# CASP1 counter = selectivity counter-screen: inhibitors of human caspase-1 | shares compounds with CASP6 VEID inh | purified caspase-1, Z-YVAD-R110 cleavage fluorescence | activity change, negative = inhibition, % at 35 µM | 100 tested, under 10 active | AID 743289;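 active = compounds lowering fluorescence whose fitted half-maximal concentration is no more than twice their top tested dose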
# Alpha artifact = counter-screen for NSD2 inhibitors: AlphaScreen artifacts. AC35, µM (doses to about 10 µM), without a hit: top-dose activity change, negative = signal loss. shares compounds with NSD2 inh. hit rate 9.4% among 1,500. AlphaScreen artifact counterscreen, preloaded methylated H4 peptide; call rule not given here
# * marks the source's active call; other numbers are inactive results; · = no result given.
SMILES,ALR inh,NSD2 inh,CDK5 p35 inh,N-glyco inh,CASP6 VEID inh,Mot1-301 SUMO,CASP1 counter,Alpha artifact
C[C@@H]1CN([C@H](C)CO)S(=O)(=O)c2ccc(C3=CCCC3)cc2O[C@H]1CN(C)C(=O)c1ccncc1,·,·,·,·,2,·,·,·
O=C(NCc1ccc(F)cc1)[C@H]1C[C@H]2C(=O)N3CCC[C@H]3C(=O)N2[C@H]1c1cccc(OCCO)c1,·,·,·,·,1,·,·,·
O=C(O)CCc1ccc(-c2ccc(Br)cc2)n1CC(=O)O,39,·,-10,0,47*,51,10,·
CN(CC(=O)Nc1c(Cl)cccc1Cl)C(=O)c1cccc(-n2cccc2)c1,10,8,-3,0,42*,12,3,·
COc1cc(C(=O)NC2CCCc3ccccc32)cc(OC)c1OC (configuration not stated),-7,102*,-2,9,2,227,·,-4%
O=C1Cc2ccccc2C(=O)N1,·,·,·,·,99*,·,-7,·
O=C(Nc1ccc(NC(=O)c2cccs2)cc1)c1ccc(Br)o1,0,·,2,-5,·,-22,·,·
COc1ccc2[nH]c3c(NCCN4CCCCC4)ncnc3c2c1,-3,18,0,6,·,0,·,·
O=C1CN(C(=O)COC(=O)c2ccc([N+](=O)[O-])s2)c2ccccc2N1,·,60*,2,9,·,-2,-1,-6%
O=C1CCN(Cc2ccccc2)N1,3,86*,1,3,1,12,·,1%
Cc1nnc(SCC(=O)Nc2ccc3c(c2)OCCO3)n1N,-4,2,1,2,·,-2,·,·
COc1ccc([N+](=O)[O-])cc1NC(=O)CCS(=O)(=O)c1ccc(Br)cc1,-1,0,-1,3,31,-3,-2,·
C[C@@H]1CCCCO[C@@H](CN(C)C(=O)Nc2ccc(F)cc2)[C@@H](C)CN([C@H](C)CO)C(=O)c2cc(NS(=O)(=O)c3cccs3)ccc2O1,·,·,·,·,1,·,·,·
COc1ccc(-c2nc(CS(=O)(=O)CC(=O)NC3CCCCC3C)c(C)o2)cc1 (configuration not stated),23,2,0,2,-1,-8,·,·
CCCCC(=O)OCc1cn(-c2ccc(Cl)cc2)nn1,-14,121*,0,2,·,·,·,6%
C[C@H](CO)N1C[C@H](C)[C@@H](CN(C)S(=O)(=O)c2cn(C)cn2)Oc2c(NC(=O)NC3CCCCC3)cccc2C1=O,·,·,·,·,-2,·,·,·
NS(=O)(=O)c1ccc(NC(=O)COC(=O)c2ccc([N+](=O)[O-])s2)cc1,-28,·,-3,0,92*,-6,4,·
O=C(CCO)c1ccc(O)cc1,-17,·,2,0,75*,5,0,·
COc1ccc2c(c1OC)C(=O)N(c1ccc(F)cc1)C2,-2,-1,4,0,-2,-2,·,·
CCCSC1=N/C(=C\c2ccc([N+](=O)[O-])o2)C(=O)S1,·,35,-7,3,75*,·,-9,·
COc1cc(C)c2c(c1C=O)Oc1c(c(C)c(O)c3c1C(O)OC3=O)OC2=O (configuration not stated),37,·,1,3,78*,6,-3,·
Nc1c(O)cccc1C(=O)O,70,·,-1,4,56*,-1,4,·
CN(C)c1ccc2c(c1)[C@@H]1C[C@@H](CC(=O)NCCc3ccccc3)O[C@H](CO)[C@@H]1O2,·,·,·,·,1,·,·,·
O=c1oc2ccccc2c2oc3cc(O)c(O)cc3c12,·,·,1,5,44*,61,0,·
C[C@@H]1CN([C@H](C)CO)C(=O)Cc2cc(NS(=O)(=O)c3ccccc3)ccc2O[C@H]1CN(C)C,·,·,·,·,0,·,·,·
SMILES,ALR inh,NSD2 inh,CDK5 p35 inh,N-glyco inh,CASP6 VEID inh,Mot1-301 SUMO,CASP1 counter,Alpha artifact
C[C@H](CO)N1C[C@H](C)[C@H](CN(C)C(=O)NC2CCCCC2)Oc2ccc(NC(=O)C3CC3)cc2CC1=O,·,·,·,·,0,·,·,·
CC(=O)C(C(C)=O)C1(O)C(=O)c2ccccc2C1=O,34,104*,-4,-1,8,10,·,1%
CCCCNC(=O)c1nc(C2CCNCC2)oc1-c1cccc(C(F)(F)F)c1,·,·,·,·,92*,·,-2,·
C[C@@H]1CN([C@H](C)CO)C(=O)Cc2cc(NC(=O)Cc3cn(C)c4ccccc34)ccc2O[C@@H]1CN(C)Cc1ccc(Cl)c(Cl)c1,·,·,·,·,0,·,·,·
CCOc1ccc2nc3cc(NCc4ccc(OC)cc4)ccc3c(N)c2c1,-7,-6,0,-21,73*,-3,3,·
Nc1cc2nn(-c3ccccc3)nc2cc1Cl,·,52*,1,-4,98*,·,2,·
Cc1[nH]nc(S(=O)CC(=O)O)c1[N+](=O)[O-] (configuration not stated),0,-5,-6,-4,41*,1,9,·
Cc1ccc(S(=O)(=O)NNC(=O)CCC(=O)Nc2ccccc2)cc1,9,·,1,1,·,-14,·,·
CC(C)n1c(SCC(=O)Nc2nncs2)nnc1C1CC1,-3,-1,0,2,1,287,·,·
Nc1cc(S(=O)(=O)O)cc([N+](=O)[O-])c1O,·,87*,-3,1,59*,-35,-3,-5%
Nc1ccc(Nc2ccccc2)c(S(=O)(=O)O)c1,·,94*,·,2,86*,-5,-8,·
O=c1oc(-c2ccccc2)nc2sc3c(c12)CCC3,52,16,0,1,72*,141,-4,·
Cc1ccc(C)c(NC(=O)CN(C)C(=O)c2cccc(-n3cccc3)c2)c1,-24,12,2,2,59*,-13,-1,·
CCN(CC)CCNc1ncnc2c1sc1nc(N3CCCC3)c3c(c12)CC(C)(C)OC3,·,80*,-2,-11,1,-7,·,-15%
CN(CC(=O)Nc1ccccc1Cl)C(=O)COC(=O)c1ccc([N+](=O)[O-])s1,-46,78*,-1,3,99*,2,-4,-4%
C[C@@H]1CN([C@H](C)CO)S(=O)(=O)c2ccc(C#Cc3ccccn3)cc2O[C@H]1CN(C)C(=O)C1CC1,·,·,·,·,0,·,·,·
C[C@H](NC(=O)C[C@H]1CC[C@H]2[C@@H](COC[C@@H](O)CN2C(=O)Nc2cccc(F)c2)O1)c1ccccc1,·,·,·,·,0,·,·,·
O=S(=O)(O)c1cc(O)c2cc(Nc3ccccc3)ccc2c1,·,105*,-2,0,80*,·,13,6.4µM*
COc1ccc(OC)c(S(=O)(=O)Nc2ccccc2C)c1,-6,-1,-3,-1,-2,-8,·,·
C[C@@H]1CCCCO[C@@H](CN(C)Cc2ccc(C(=O)O)cc2)[C@H](C)CN([C@@H](C)CO)C(=O)c2cc(NC(=O)CCCN(C)C)ccc2O1,·,·,·,·,-1,·,·,·
CN(C)C(=O)c1cccc(-c2ccc(C3[C@H]4CNC[C@@H]3N4Cc3ccccn3)cc2)c1 (some centres not stated),·,·,·,·,-6,·,·,·
